SNCA expr inhib = inhibitors of alpha-synuclein (SNCA) gene expression | HEK-293 SNCA-luciferase knock-in, luminescence, 24 h | Potency, µM (titrated, usually from 57.2 µM), without a hit: at the highest dose activity change, negative = inhibition, usual class: inhibitors | 0.17% of 140,000 active;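 further: potency means the concentration at half of the fitted maximal effect; plate controls were DMSO cells for no effect and cell-free wells for full effect; nearly all actives have a fitted effect of over 45% in size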
IP6K1 inhibitor = inhibitors of human IP6K1; 0.81% of 140,000 active; Q92551; activity change, % (series mostly up to about 58 µM); IP6K1 kinase, ADP-Glo luminescence, 2 h; hits give low values; in the data active means activity change below about -25%
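ADP-Glo luminescence measures ADP made by human IP6K1 during a 2 h RT reaction with ATP/IP6 (mix at 1.3 mM/130 uM); top library doses 57.5 and 19.1 uM final.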
NIH3T3 tox = NIH 3T3 cell cytotoxicity. AID 1345082. Potency, µM (doses to about 96.7 µM), inactives show top-dose activity change, negative = cytotoxicity, usual class: inhibitors. NIH 3T3 viability, CellTiter-Glo ATP luminescence, 48-72 h. 4.3% of 94,000 active; further: potency means the concentration at half of the fitted maximal effect; nearly all actives have a fitted effect of over 55% in size
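Mouse fibroblast NIH 3T3 cells, 400 per well, received compound via pintool and were incubated for 48 or 72 hr prior to CellTiter-Glo ATP luminescence measurement.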
HEK293 viab = reduces viability of HEK-293 SNCA reporter cells; HEK-293-SNCA-luc viability, GF-AFC fluorescence, 24 h; Potency, µM (titrated, usually from 57.1 µM), for the others: at the top dose activity change, negative = cytotoxicity, usual class: cytotoxic; 0.12% of 150,000 active;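 further: potency means the concentration at half of the fitted maximal effect; 0% = DMSO-treated cells and -100% = medium-only wells without cells; nearly all actives have a fitted effect of over 30% in size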
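HEK-293-SNCA-luc cells (1500/well) plated 24 h, then exposed 24 h to a dilution series; GF-AFC added 30 min at 37C, fluorescence 405/540 nm; normalised to medium-only and DMSO wells, Hill fit.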
FLuc inh = Photinus pyralis luciferase inhibition | Potency, µM (top dose mostly 115 µM), most hits filed as inhibitors | 2.5% of 76,000 active | purified P. pyralis luciferase, luminescence, biochemical | P08659 | AID 1347043; further: potency means the concentration at half of the fitted maximal effect; nearly all actives have a fitted effect of over 65% in size
Target sequence (P08659 whole entry, looked up): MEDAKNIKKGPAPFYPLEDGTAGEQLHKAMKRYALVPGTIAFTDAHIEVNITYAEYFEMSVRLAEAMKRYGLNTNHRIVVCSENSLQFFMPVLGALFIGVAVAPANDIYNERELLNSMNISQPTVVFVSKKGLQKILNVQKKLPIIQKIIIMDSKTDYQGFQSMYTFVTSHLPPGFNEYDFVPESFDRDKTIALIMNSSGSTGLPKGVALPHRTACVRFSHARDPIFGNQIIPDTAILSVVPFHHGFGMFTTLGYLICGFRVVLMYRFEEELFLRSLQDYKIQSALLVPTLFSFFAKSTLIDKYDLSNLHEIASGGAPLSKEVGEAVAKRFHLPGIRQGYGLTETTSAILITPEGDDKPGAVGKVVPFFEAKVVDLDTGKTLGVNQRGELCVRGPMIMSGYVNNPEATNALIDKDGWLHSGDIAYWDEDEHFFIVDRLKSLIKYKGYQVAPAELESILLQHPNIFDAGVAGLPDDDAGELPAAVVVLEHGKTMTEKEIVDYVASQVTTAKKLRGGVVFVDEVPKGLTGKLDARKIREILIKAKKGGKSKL
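FLuc 10nM, D-luciferin 10uM, ATP 10uM, Mg acetate 10mM, Tris acetate pH 7.5, Tween/BSA; cpd qHTS; enzyme added last; CCD luminescence.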
HEK293 tox = kills HEK 293 cells; HEK 293 viability, ATP luminescence (CellTiter-Glo), 48-72 h; Potency, µM (doses to about 115 µM), for inactives: at the top dose activity change, negative = cytotoxicity, usual class: inhibitors; 6.6% of 94,000 active; further: potency means the concentration at half of the fitted maximal effect; nearly all actives have a fitted effect of over 60% in size
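HEK 293 cells at 250 cells/well were exposed to compounds by pintool transfer for 48 or 72 hr at 37 degree Celsius, 5% CO2. Viability was read as ATP-coupled luminescence with CellTiter-Glo after 10 min at room temperature.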
* = called active by the depositor; i = inactive; u = inconclusive; x = no result given; ! = not active in a repeat; [ ] = another dose, or the depositor's remark. This is a sample that favours compounds with a hit; in the whole collection about 7.3% have one here. Unless noted, the call rests on the fitted dose curve; in most records, active means well fitted curve in the direction sought with a large enough effect; inconclusive means small, poorly fitted or top-dose-only effect, or another doubt; inactive means no such curve, though single readings can be large; an effect the other way counts as inactive or inconclusive. Unless noted, on the % scale 0 is the no-effect control and ±100 the full control effect.

SMILES | SNCA expr inhib | IP6K1 inhibitor | NIH3T3 tox | HEK293 viab | FLuc inh | HEK293 tox
O=C(C1CCCN(Cc2cccc(-c3ccc(F)cc3F)c2)C1)N1CCN(c2ncccn2)CC1 (centres undefined) | -25% | 2 | u | -16% | x | 40µM*
CC1(c2ccccc2)N(Cc2ccccc2)C(=O)OC12CCN(Cc1ccc(O)cc1)CC2 (centres undefined) | 7% | -6 | u | -16% | i | u
COc1ccc(NC(=O)O[C@@H]2CO[C@H]3[C@@H]2OC[C@@H]3NCc2ccc(-c3ccccc3)cc2)cc1 | u | -7 | u | -9% | u | 35µM*
O=C(O)c1ccc(CN2Cc3[nH]cnc3C[C@H]2c2nc(-c3ccc(F)cc3)no2)cc1 | 36%[87.6 µM] | 12 | -21%[138 µM] | 12%[87.6 µM] | i | -22%[172 µM]
Cc1nn2c(c1-c1ccccc1OCc1ccccc1)N(C(=O)C(C)C)CCC2 | u | 7 | 89µM* | -21%[87.6 µM] | i | 32µM*
Cc1nn(-c2ccc(C(C)(C)C)cc2)c(C)c1[C@@H]1C=C[C@@H](NC(=O)c2cccs2)C1 | 18%[87.6 µM] | 1 | u | u | 20µM* | 35µM*
O=C(C1CCCC1)N1CC2(CCN(Cc3c[nH]c4ccccc34)CC2)Cc2ccccc21 | u | -5 | 13µM* | u | x | 20µM*
CC(c1ccc(F)cc1)N1Cc2cc(NC(=O)c3cccs3)ccc2OCC1=O (centres undefined) | 19% | 10 | u | -18% | i | 22µM*
O=C(NCc1ccccn1)C1CCCN(Cc2cccc(-c3ccsc3)c2)C1 (centres undefined) | x | 0 | u | x | x | u
CC1=C(C(=O)Nc2ccccc2)C(c2cccc(C)c2)N2C(CC(=O)NC(C)C)=CSC2=N1 (centres undefined) | -14% | 17 | u | 12% | i | u
O=C1NCc2ccccc2CC12CCN(Cc1ccc(F)c(Cl)c1)CC2 | 7% | 0 | -23% | -10% | x | u
O=C(NC[C@H]1OC[C@@H](NC2CCC(F)(F)CC2)[C@@H]1O)c1ccccc1 | 21%[87.6 µM] | -9 | i | -3%[87.6 µM] | i | 3%[172 µM]
N#Cc1ccc(C(=O)N2CCCN(c3cc(-c4ccc(Cl)cc4)[nH]n3)CC2)cc1 | u | -7 | u | 2% | i | 28µM*
CC(C)c1ccc(S(=O)(=O)N2CCCC2Cc2noc(Cc3ccccc3)n2)cc1 (centres undefined) | u | 11 | u | -13% | x | 25µM*
CC1(COc2cccnc2)COc2ccc(C(=O)Nc3ccc4[nH]ccc4c3)cc2N1 (centres undefined) | u | -10 | 89µM* | -17%[87.6 µM] | 40µM* | u
C#CCNC(=O)c1nc(-c2cccc(F)c2)c2cnccn12 | -2%[87.6 µM] | 0 | u | 9%[87.6 µM] | i | 63µM*!
O=C(C1CC1)N1CCC(C(=O)N2CCC(N3Cc4ccccc4C3=O)CC2)CC1 | -10% | 13 | -15% | 0% | x | -10%
O=C(NCC1CC1)c1nc2cccnc2n(Cc2ccccc2)c1=O | 7%[87.6 µM] | 20 | u | -5%[87.6 µM] | x | -29%[172 µM]
COc1ccc(Nc2ccnc(N3CCC(NC(=O)c4cccc(Cl)c4)CC3)n2)cc1 | -29% | -2 | 28µM* | 1%[12.5 µM] | x | 14µM*
O=C(N1CCCN(c2cc(-c3ccc(Cl)cc3)[nH]n2)CC1)C1(c2ccccc2)CC1 | u | -11 | 35µM* | -6% | i | 40µM*
Cc1ccc(NC(=O)C2CCCN(c3ccnc4ccnn34)C2)cc1 (centres undefined) | -3% | 22 | u | -17% | x | 35µM*
CCCCNC(=O)c1ccc2c(c1)N(C(=O)c1ccc(F)cc1)CC2 | 5% | -4 | u | -11% | i | u
Cc1ccc(-c2cc(C(=O)N3CCC(c4ncccn4)CC3)c3cnn(C)c3n2)c(C)c1 | -5% | 2 | -25% | -21% | x | u
CN1CC2(CCN(S(=O)(=O)c3ccc(C#N)cc3)CC2)CC1C(=O)N1CCOCC1 (centres undefined) | 28% | -8 | 4% | -20% | i | -3%
C=CCN1Cc2cc(F)ccc2N(CC(O)COc2ccccc2)CCC1=O (centres undefined) | x | -9 | u | x | x | 45µM*
SMILES | SNCA expr inhib | IP6K1 inhibitor | NIH3T3 tox | HEK293 viab | FLuc inh | HEK293 tox
CN1CCC(N2CC[C@H](c3nc4ccc(C(F)(F)F)cc4[nH]3)C2)CC1 | -11%[87.6 µM] | 7 | 89µM* | -1%[87.6 µM] | i | u
CC1(C)[C@H](Cc2cc(-c3ccc(F)cc3)on2)C[C@@H]1NC1CCC1 | 26%[87.6 µM] | -12 | 35µM* | -18%[87.6 µM] | i | 40µM*
Cc1nn(-c2ccccc2)c(Oc2ccccc2F)c1CCC(=O)N1CCSCC1 | -6% | 24 | u | -9% | i | 35µM*
CN1C(=O)c2cccn2CC1C(=O)Nc1cccc(Cl)c1 (centres undefined) | -1% | -5 | -4% | 5% | i | i
COc1ccc(Nc2ccnc(N3CCC(C(=O)NC4CC4)CC3)n2)cc1 | -5% | -1 | u | 4%[12.5 µM] | x | u
CCCOc1cccc(-c2nc(C(=O)NCC)cs2)c1 | 2% | 13 | u | 8% | i | 32µM*
CC(C)C[C@@H]1N[C@H](C(=O)N2CCCC2)Cc2cn(Cc3ccccn3)c3cccc1c23 | -22%[87.6 µM] | -7 | u | -10%[87.6 µM] | i | 112µM*
Cc1ccc(-c2cc(C(=O)NCCc3ccc(F)cc3)nn3cnnc23)cc1 | -9% | 14 | u | -10% | x | u
CN(Cc1cccnc1)C(=O)CCC[C@H]1NC[C@@H]2C[C@H]1CN(Cc1ccccc1)C2 | -13% | -1 | i | 0% | i | 5%
CCN1c2cc(C(=O)Nc3ccc(OC)cc3)ccc2C(=O)N2CCCCC21 (centres undefined) | 18% | -17 | u | 6%[12.5 µM] | i | u
CCOCCNC(=O)c1cc(-c2cccc(F)c2)nc2c1cnn2C | x | 6 | u | x | x | -29%[172 µM]
O=C(NCc1ccccn1)C1CCN(C(=O)c2ncn3c2COC(c2ccc(Cl)cc2)C3)CC1 (centres undefined) | 17% | 0 | 4% | 4% | 32µM* | -10%
Cc1nn2c(c1-c1ccccc1[S+](C)(=O)[O-])N(C(=O)c1ccccc1)CCC2 | -22%[87.6 µM] | 10 | u | 6%[87.6 µM] | i | -17%[172 µM]
O=C(NC1CCN(c2ccnc3ccnn23)C1)c1ccc(C(F)(F)F)cc1 (centres undefined) | -2% | 9 | u | -5% | x | u
